This is a sample that favours compounds with a hit; in the whole collection about 2.8% have one here.
PAFAH1B2 inh = blocks human PAF acetylhydrolase 1b catalytic subunit 2; P68402; actives 1.2% (n = 340,000); AID 492953; inhibition, % at 3.39 µM; recombinant PAFAH1B2, FP-rhodamine activity probe, fluorescence polarization;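 active means inhibition above the mean of all tested compounds plus 3 SD, cut at about 24% in these data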;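 further: 0% = enzyme with DMSO and 100% = wells lacking PAFAH1B2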
HTRA1 inh = blocks human HTRA1 serine peptidase. Q92743. recombinant HTRA1, FP-rhodamine activity-based probe, fluorescence polarization. inhibition, % at 5.96 µM. actives 0.5% (n = 340,000); in the data active means inhibition above about 36%;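 further: 0% = enzyme with DMSO and 100% = wells lacking enzyme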
PAFAH2 FP inh = inhibitors of human PAFAH2; inhibition, % at 3.39 µM; recombinant PAFAH2, FP-rhodamine activity probe, fluorescence polarization; actives 0.99% (n = 340,000); AID 492956;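 active means inhibition above the mean over all tested compounds plus 3 SD, cut at about 30% in these data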;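 further: inhibitors block probe labeling of enzyme so polarization drops; 0% = enzyme with DMSO and 100% = wells lacking PAFAH2 protein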
PAFAH1B3 inh = blocks human PAF acetylhydrolase 1B catalytic subunit 3; inhibition, % at 3.39 µM; recombinant PAFAH1B3, FP-rhodamine probe, fluorescence polarization; actives 0.28% (n = 340,000); Q15102;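 active means inhibition above the screen-wide average of all tested compounds plus 3 SD, cut at about 25% in these data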;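 further: 0% = enzyme with DMSO only and 100% = wells lacking PAFAH1B3 protein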
DAGLB inhibitor = diacylglycerol lipase beta (human) inhibition. AID 504411. inhibition, % at 5.17 µM. HEK293T DAGLB membrane lysate, EnzChek fluorogenic substrate. actives 0.059% (n = 340,000). Q8NCG7; in the data active means inhibition above about 34%;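 further: 0% = enzyme with vehicle and 100% = wells lacking enzyme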
Target sequence (Q8NCG7 whole entry, looked up): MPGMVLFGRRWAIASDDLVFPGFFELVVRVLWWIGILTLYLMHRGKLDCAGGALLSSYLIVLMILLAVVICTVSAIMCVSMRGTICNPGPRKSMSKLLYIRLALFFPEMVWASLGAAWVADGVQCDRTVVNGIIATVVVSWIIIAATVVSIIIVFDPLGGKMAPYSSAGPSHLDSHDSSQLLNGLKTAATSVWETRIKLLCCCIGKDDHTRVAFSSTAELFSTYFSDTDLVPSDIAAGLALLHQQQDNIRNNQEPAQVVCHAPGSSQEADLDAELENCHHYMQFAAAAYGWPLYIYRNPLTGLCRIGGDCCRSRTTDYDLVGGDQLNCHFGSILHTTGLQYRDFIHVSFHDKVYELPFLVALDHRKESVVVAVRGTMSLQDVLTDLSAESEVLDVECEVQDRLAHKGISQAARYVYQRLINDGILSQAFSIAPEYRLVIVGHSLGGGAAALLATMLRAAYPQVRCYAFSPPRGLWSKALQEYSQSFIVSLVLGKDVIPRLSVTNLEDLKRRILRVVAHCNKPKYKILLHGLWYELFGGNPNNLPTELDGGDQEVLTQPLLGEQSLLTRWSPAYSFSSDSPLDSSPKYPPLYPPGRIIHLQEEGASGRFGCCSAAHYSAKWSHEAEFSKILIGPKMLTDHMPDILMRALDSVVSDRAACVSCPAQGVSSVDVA
pPAFAH inh = inhibitors of human plasma PAF acetylhydrolase (pPAFAH). Q13093. actives 1.5% (n = 330,000). inhibition, % at 3.39 µM. AID 463082. recombinant pPAFAH, FP-rhodamine probe fluorescence polarization;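 active means inhibition above the mean inhibition across the screen plus 3 SD, cut at about 25% in these data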;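 further: inhibitors block binding of the rhodamine activity-based probe so polarization drops; 0% = enzyme with DMSO and 100% = wells lacking pPAFAH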
Starred values were filed as active, the others as inactive; . = not tested or not shown.

SMILES	PAFAH1B2 inh	HTRA1 inh	PAFAH2 FP inh	PAFAH1B3 inh	DAGLB inhibitor	pPAFAH inh
CC(Sc1nnc(-c2ccncc2)n1C)C(=O)Nc1ccc(N2CCOCC2)cc1 (stereo not drawn)	5.4	2.0	-4.0	0.6	-2.9	3.1
COCc1c(C(=O)N2CCN(c3ccccc3C)CC2)oc2ccccc12	2.8	-12.4	0.3	1.0	-11.3	2.4
Cc1ccc([N+](=O)[O-])cc1NC(=O)Cc1ccc(F)cc1	0.9	0.0	-0.5	5.0	-0.3	2.6
COc1cc2c(cc1OC)C(c1ccccc1F)NCC2 (stereo not drawn)	1.1	2.9	8.8	8.7	-2.8	6.3
CC(=O)N(c1cc(C)ccc1C)c1ccccc1[N+](=O)[O-]	-3.0	-9.2	2.6	3.4	-3.2	.
Cc1ccc(C)c(S(=O)(=O)Nc2cc(SCC(=O)O)c(O)c3ccccc23)c1	72.3*	44.6*	34.1*	51.0*	2.7	12.4
O=c1c(Sc2ccccc2)c(C(F)(F)F)[nH]n1-c1ccccc1	29.5*	4.1	3.8	-0.8	14.6	7.0
O=C(COc1cccnc1[N+](=O)[O-])c1ccc(Cl)s1	3.5	16.5	18.4	8.5	3.5	30.5*
CC(C)(C)c1ccc(S(=O)(=O)N(CCCN2CCOCC2)Cc2cccs2)cc1	7.2	-11.5	29.9*	10.5	-3.5	32.5*
N#Cc1ccsc1NC(=O)CSc1nnnn1-c1ccc(O)cc1	1.4	0.6	0.7	2.7	-0.1	25.8*
Nc1c(C(=O)Nc2ccccc2F)sc2nc(-c3cccnc3)ccc12	5.1	-6.1	2.3	3.0	-1.6	10.2
COc1ccccc1NC(=O)C1CC(O)CN1C(=O)Oc1ccccc1 (stereo not drawn)	3.7	-1.9	-10.2	7.2	-2.8	-3.3
COc1cc(/C=C2\CCCc3c2nc2ccccc2c3C(=O)O)cc(Br)c1O	2.1	-15.9	6.4	12.3	4.6	12.1
Cc1cc(NC(=O)CSCC(=O)Nc2cc(C(F)(F)F)ccc2N2CCOCC2)no1	25.6*	9.3	-4.6	1.2	-1.6	2.1
Cc1cccc(NC(=O)COC(=O)CN2CCCCCC2=O)c1C	-4.3	-0.3	0.6	-10.8	0.5	1.6
CCCCn1c(NS(=O)(=O)c2ccc(C)cc2)c(S(=O)(=O)c2ccccc2)c2nc3ccccc3nc21	34.0*	17.5	49.3*	72.2*	-16.2	4.4
COc1ccc(NS(=O)(=O)c2ccc(O)c(C(=O)OCC(=O)NC(C)C3CC4CCC3C4)c2)cc1 (stereo not drawn)	17.1	1.7	20.3	3.3	-1.2	31.5*
CC1(C)CC(=O)c2sc(NS(=O)(=O)c3ccc(Br)cc3)nc2C1	26.9*	-3.0	9.4	6.1	4.0	-22.6
COc1ccc(CNC(=O)C/C(C)=N/NC(=O)COc2ccc(Br)cc2)cc1	3.0	-0.2	12.1	1.4	0.6	6.2
CCC(=O)NC(c1cccs1)c1cc(Cl)c2ccccc2c1O (stereo not drawn)	1.6	-32.7	-7.2	6.2	-3.3	0.5
Cn1c(=O)c2c(nc(N3CCOCC3)n2CC(=O)C23CC4CC(CC(C4)C2)C3)n(C)c1=O	26.6*	-1.2	-5.1	10.7	-2.8	3.0
COC(=O)CCC(=O)OC1(C)C(=O)C=C2C=C3CCCN3C=C2C1=O (stereo not drawn)	9.4	5.7	10.7	9.0	0.9	17.5
Cc1cc(C)cc(OCC(=O)Nc2cccc(S(=O)(=O)NC3=NCCC3)c2)c1	1.4	-4.4	5.5	4.0	-0.7	0.1
CCC1CCC2(CC1)NC(=O)N(CC(=O)N1CCc3ccccc31)C2=O (stereo not drawn)	6.2	-6.2	1.7	-3.7	-0.5	2.1
COc1cc(NC(=O)CN(c2cc(C)cc(C)c2)S(=O)(=O)c2c(C)[nH]c(=O)[nH]c2=O)cc(OC)c1	2.8	-10.6	1.0	5.7	5.3	24.8*
COC(=O)C(Cc1ccccc1)NC(=O)CCCC(=O)NCc1cccc(OC)c1 (stereo not drawn)	2.3	13.4	5.4	8.5	-1.0	2.5
CCC(C)NC(=O)c1cc(S(=O)(=O)N2CCCCC2)c[nH]1 (stereo not drawn)	1.3	-3.5	-0.7	5.3	-2.1	-1.0
CCC(C)C(=O)Nc1nc(C)c(-c2csc(Nc3cc(OC)ccc3OC)n2)s1 (stereo not drawn)	12.1	15.2	-5.3	16.0	1.1	31.8*
O=C(O)CC/C(=C\c1ccc(N2CCOCC2)c([N+](=O)[O-])c1)c1nc2ccccc2s1	91.7*	4.5	1.7	0.2	19.1	.

Source: PubChem BioAssay
